The experiment in a line: NCI Yeast Anticancer Drug Screen. Data for the mgt1 strain (AID 153). The conditions noted are these: S. cerevisiae mgt1 mutant growth inhibition, stronger effect = higher value. Here is the method: Growth inhibition of yeast strains with defined genetic alterations is measured as a screen for potential anti-cancer activity. Selected strains with alterations in DNA damage repair or cell cycle control were exposed to compounds and growth inhibition was measured relative to vehicle treated controls. The strain used in this assay is mgt1

SMILES strings stand for the structures. The panel holds about 79,000 compounds, 15% with a hit somewhere; the sample as a whole holds those more often. Unmarked numbers belong to inactive results. Activity calls are given as the source filed them. No stated cut-off is given here; in the data, active means growth inhibition above about 70%; inactive means the rest.

Regarding `O=C(Cc1csc2[n+]1C(=O)/C(=C/c1ccc(Cl)cc1)S2)Nc1ccccc1`, the growth inhibition (at 1.2 µM) was -1%; the growth inhibition (at 3.7 µM) is 1%; the growth inhibition (at 11.0 µM) is 7%; the growth inhibition (at 33.0 µM) was 54%; the growth inhibition (at 100.0 µM) is 87% (active).

As for `Clc1cccc(C(Nc2nncs2)Nc2nncs2)c1Cl`, the growth inhibition (at 1.2 µM) was 0%; the growth inhibition (at 3.7 µM) was 0%; the growth inhibition (at 11.0 µM) was 0%; the growth inhibition (at 33.0 µM) is 12%; the growth inhibition (at 100.0 µM) is 49%.

Turning to `O=[N+]([O-])c1cccc([N+](=O)[O-])c1S(=O)(=O)c1ccccc1`, the growth inhibition is 19% (at 1.2 µM); 1% (at 3.7 µM); 68% (at 11.0 µM); 93% (active) (at 33.0 µM); 94% (active) (at 100.0 µM).

On to `CC(=O)ON1C(=O)c2cccc3cccc(c23)C1=O`, for which the growth inhibition runs as follows: (at 1.2 µM) 8%; (at 3.7 µM) 46%; (at 11.0 µM) 95% (active); (at 33.0 µM) 97% (active); (at 100.0 µM) 98% (active).

As to `CCCCCCc1cc(C(=O)OC/C(C)=N/NC(N)=O)c2ccccc2n1`, the growth inhibition is, setting by setting: (at 1.2 µM) -3%; (at 3.7 µM) -3%; (at 11.0 µM) -2%; (at 33.0 µM) -5%; (at 100.0 µM) -5%.

Consider `CN1Cc2ccccc2/C=C\c2ccccc21`, for which the growth inhibition reads like this: (at 1.2 µM) 0%; (at 3.7 µM) -3%; (at 11.0 µM) -1%; (at 33.0 µM) 7%; (at 100.0 µM) 22%.

For the molecule `O=C1C(Nc2ccccc2)=C(Oc2ccccc2)C(=O)c2ccccc21`, the growth inhibition was 5% (at 1.2 µM); -2% (at 3.7 µM); 2% (at 11.0 µM); 1% (at 33.0 µM); -1% (at 100.0 µM).

Consider `Cc1cc(CO)c(O)c(CNCc2cc(C)cc(CO)c2O)c1`, for which the growth inhibition was -13% (at 1.2 µM); -17% (at 3.7 µM); -18% (at 11.0 µM); -9% (at 33.0 µM); 98% (active) (at 100.0 µM).

The values above are taken from PubChem BioAssay (NCI).
